Source: PubChem BioAssay (EPA / NIEHS)
Values joined by “and” are separate entries in the source; they are usually repeats but may differ in a detail not shown here. Equal entries are not always repeated. Records with an inconclusive call do not appear. Active and inactive are the calls of the source. How the source made its calls, unless noted: active means hit-call score of the fitted dose curve at least 0.9, where 1 is the maximum; inactive means score below 0.9.

What was measured:
[1] = read-out: Monokine induced gamma interferon (MIG), CXCL9 (gene 4283); assay: BSK_SAg_MIG: BioMAP Diversity Plus: SAg Assay for Monokine induced gamma interferon (MIG) Biomarker Activity (AID 2283092); conditions: primary human HUVEC with PBMC; actives raise or lower the signal
In short: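 HUVEC plus human PBMC co-culture, chemicals dosed and MIG (CXCL9) quantified by ELISA at 24 h. Bidirectional curve fitting against DMSO as negative control and baseline, so both gain and loss of signal count as activity.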

[2] = BSK_SAg_PBMCCytotoxicity: PBMC Cytotoxicity Assessment in the BioMAP Diversity Plus: SAg Assay (AID 2283093); conditions: primary human HUVEC with PBMC;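 further: PBMC viability measured as Alamar Blue reduction fluorescence at 546/580 nm; fitted both ways against DMSO so a hit may be loss or gain of signal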;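 on AC50: PBMC superantigen activated with SEB plus TSST-1 one hour after compound addition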
In short: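 Alamar Blue reduction (6 h, 546/580 nm) reports PBMC cytotoxicity after 90 h superantigen activation (SEB, TSST-1; 20 ng/mL final each) with 1 h compound pre-treatment. Gain or loss of signal fitted versus DMSO.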

[3] = read-out: Interleukin-8 (IL8), CXCL8 (gene 3576); assay: BSK_SAg_IL8: BioMAP Diversity Plus: SAg Assay for Interleukin-8 (IL8) Biomarker Activity (AID 2283094); conditions: primary human HUVEC with PBMC; actives raise or lower the signal
In short: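 HUVEC/PBMC co-culture, 24 h post-dose; IL-8 by ELISA. Gain or loss of signal fitted bidirectionally vs DMSO baseline.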

[4] = BSK_SAg_Proliferation: Cell Proliferation Assessment in the BioMAP Diversity Plus: SAg Assay (AID 2283095); conditions: primary human HUVEC with PBMC;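 further: relative cell number as total protein by SRB absorbance in sub-confluent culture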
In short: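 HUVEC/PBMC co-culture, 96-well. TCA-fixed (10%), 0.1% SRB stain, A560 at 96 h. Protein content used as viability readout; bidirectional fitting vs DMSO control.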

[5] = BSK_SAg_SRB: Viability Assessment in the BioMAP Diversity Plus: SAg Assay (AID 2283096); conditions: primary human HUVEC with PBMC;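 further: cells read one day after compound addition; hits may be either gain or loss of signal compared with DMSO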
In short: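 This overt-cytotoxicity endpoint quantifies protein in human endothelial/PBMC co-cultures at 24 h using SRB absorbance (560 nm) after trichloroacetic acid fixation. Values reflect signal change from the DMSO negative control, fitted bidirectionally.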

[6] = molecular target: human CYP2C9, CYP2C9 (gene 1559) (UniProt P11712); assay: NVS_ADME_hCYP2C9: NovaScreen (NVS) CYP450-related Enzyme Activity (ADME) Assay for human CYP2C9 (AID 2283108; active means hit-call score of the fitted dose curve at least 0.9, where 1 is the maximum)
In short: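 Cell-free assay of recombinant human CYP2C9 produced in Sf9 cells, with enzyme activity read by fluorescence intensity 0.75 h after compound addition. Loss of signal versus an acetonitrile negative control indicates inhibition. Primary screen used 10 uM in duplicate; actives were retested in concentration series.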

[7] = molecular target: Cytochrome P450 2C19 (Homo sapiens) (UniProt P33261); assay: NVS_ADME_hCYP2C19: NovaScreen (NVS) CYP450-related Enzyme Activity (ADME) Assay for human CYP2C19 (AID 2283113; active means hit-call score of the fitted dose curve at least 0.9, where 1 is the maximum;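 further: potency for inhibition seen as loss of fluorescent signal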)
In short: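 Recombinant insect-cell-expressed enzyme, fluorescent substrate, 1 h after chemical addition, fluorescence intensity. Baseline = acetonitrile vehicle; activity scored as signal loss. Primary HTS single concentration 10 uM, duplicate; actives retested in concentration series.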

[8] = molecular target: human CYP2D6, CYP2D6 (gene 1565) (UniProt P10635); assay: NVS_ADME_hCYP2D6: NovaScreen (NVS) CYP450-related Enzyme Activity (ADME) Assay for human CYP2D6 (AID 2283107; active means hit-call score of the fitted dose curve at least 0.9, where 1 is the maximum)
In short: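 Fluorescence intensity read 1 h post-dosing; insect-cell-expressed recombinant protein with fluorogenic substrate, no cells. Activity is scored as signal loss relative to acetonitrile baseline, first at a single 10 uM concentration in duplicate, then as concentration series for confirmed actives.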

[9] = molecular target: human Caspase 5 (CASP5), CASP5 (gene 838) (UniProt P51878); assay: NVS_ENZ_hCASP5: NovaScreen (NVS) Enzymatic Assay for human Caspase 5 (CASP5) (AID 2283137; active means hit-call score of the fitted dose curve at least 0.9, where 1 is the maximum)
In short: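 Fluorescent substrate readout of CASP5 activity (loss-of-signal), measured 2 h post-dose. Protein expressed in E. coli. Primary screen duplicate at 25 uM; actives meeting threshold (e.g., 30% inhibition) rerun singleton, max 50 uM.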

[10] = molecular target: human Matrix Metalloproteinase-9 (MMP9), MMP9 (gene 4318) (UniProt P14780); assay: NVS_ENZ_hMMP9: NovaScreen (NVS) Enzymatic Assay for human Matrix Metalloproteinase-9 (MMP9) (AID 2283190; active means hit-call score of the fitted dose curve at least 0.9, where 1 is the maximum;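 further: cell-free recombinant MMP9 protease activity read by fluorescent substrate signal; active means inhibition seen as loss of fluorescence signal versus DMSO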)
In short: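 Cell-free recombinant MMP9 enzyme activity measured by fluorescence intensity 1 h after dosing. Primary screen in duplicate at 25 uM, actives followed in concentration series; loss of signal relative to DMSO.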

[11] = molecular target: human Phosphoinositide 3-kinase alpha (PI3Ka), PIK3CA (gene 5290) (UniProt P42336); assay: NVS_ENZ_hPI3Ka: NovaScreen (NVS) Enzymatic Assay for human Phosphoinositide 3-kinase alpha (PI3Ka) (AID 2283196; active means hit-call score of the fitted dose curve at least 0.9, where 1 is the maximum)
In short: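 Recombinant human PI3Kα with fluorescent substrate, 1 h, product separated by electrophoretic mobility shift; 25 uM duplicate screen, hits (e.g., 30% inhibition) retested singly up to 50 uM; loss of signal vs DMSO.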

[12] = molecular target: guinea pig Leukotriene D4 Receptor (LTD4), CYSLTR1 (gene 100135514) (UniProt Q2NNR5); assay: NVS_GPCR_gLTD4: NovaScreen (NVS) G Protein-Coupled Receptor Assay for guinea pig Leukotriene D4 Receptor (LTD4) (AID 2283248; active means hit-call score of the fitted dose curve at least 0.9, where 1 is the maximum)
In short: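 Guinea pig lung membrane preparation; bound radioligand measured by filter scintillation after 1 h, loss of signal versus DMSO marking displacement. Compounds tested at 25 uM in duplicate, hits retested to max 50 uM.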

[13] = molecular target: human Beta-secretase (BACE), BACE1 (gene 23621) (UniProt P56817); assay: NVS_ENZ_hBACE: NovaScreen (NVS) Enzymatic Assay for human Beta-secretase (BACE) (AID 2283140; active means hit-call score of the fitted dose curve at least 0.9, where 1 is the maximum;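 further: hits are inhibitors that reduce fluorescent substrate signal versus DMSO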)
In short: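 SF9-expressed enzyme, cell-free; fluorescent substrate readout after 1 h. Screened at 25 uM single concentration, duplicate; hits retested in concentration series. Activity relative to DMSO baseline, loss-of-signal.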

[14] = molecular target: human Ephrin type-A Receptor 1 (EphA1), EPHA1 (gene 2041) (UniProt P21709); assay: NVS_ENZ_hEphA1: NovaScreen (NVS) Enzymatic Assay for human Ephrin type-A Receptor 1 (EphA1) (AID 2283158; active means hit-call score of the fitted dose curve at least 0.9, where 1 is the maximum;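 further: activity is signal loss versus DMSO meaning EphA1 kinase inhibition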)
In short: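 Recombinant kinase, fluorescent substrate, mobility-shift separation, fluorescence read at 1 h. Single-point duplicates at 25 uM; hits (e.g., ≥30% inhibition) run singleton concentration-response, max 50 uM. DMSO = negative control/baseline.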

[15] = molecular target: human Phosphodiesterase 10 (PDE10), PDE10A (gene 10846) (UniProt Q9Y233); assay: NVS_ENZ_hPDE10: NovaScreen (NVS) Enzymatic Assay for human Phosphodiesterase 10 (PDE10) (AID 2283195; active means hit-call score of the fitted dose curve at least 0.9, where 1 is the maximum)
In short: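 Readout is fluorescence intensity following electrophoretic mobility-shift separation, 1 h after dosing of isolated PDE10A protein. Hits meeting a preset threshold at 25 uM went to concentration series (max 50 uM), analysed relative to DMSO.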

Measured: AC50

human CYP2C9, CYP2C9 (gene 1559), sequence (P11712 whole entry, looked up): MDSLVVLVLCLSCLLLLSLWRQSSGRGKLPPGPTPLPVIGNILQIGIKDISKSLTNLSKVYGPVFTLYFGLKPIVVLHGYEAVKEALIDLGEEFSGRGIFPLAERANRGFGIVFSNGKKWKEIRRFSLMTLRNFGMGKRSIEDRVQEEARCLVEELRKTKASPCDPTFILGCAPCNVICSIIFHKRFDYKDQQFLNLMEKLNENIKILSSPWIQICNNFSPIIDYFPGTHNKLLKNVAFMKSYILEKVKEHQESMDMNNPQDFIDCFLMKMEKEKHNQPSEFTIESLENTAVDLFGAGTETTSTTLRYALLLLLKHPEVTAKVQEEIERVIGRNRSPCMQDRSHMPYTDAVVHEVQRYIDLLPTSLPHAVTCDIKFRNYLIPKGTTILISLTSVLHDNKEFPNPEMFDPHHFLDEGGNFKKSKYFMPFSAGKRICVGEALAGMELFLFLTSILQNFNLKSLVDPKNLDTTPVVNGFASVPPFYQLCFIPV
human CYP2D6, CYP2D6 (gene 1565), sequence (P10635 whole entry, looked up): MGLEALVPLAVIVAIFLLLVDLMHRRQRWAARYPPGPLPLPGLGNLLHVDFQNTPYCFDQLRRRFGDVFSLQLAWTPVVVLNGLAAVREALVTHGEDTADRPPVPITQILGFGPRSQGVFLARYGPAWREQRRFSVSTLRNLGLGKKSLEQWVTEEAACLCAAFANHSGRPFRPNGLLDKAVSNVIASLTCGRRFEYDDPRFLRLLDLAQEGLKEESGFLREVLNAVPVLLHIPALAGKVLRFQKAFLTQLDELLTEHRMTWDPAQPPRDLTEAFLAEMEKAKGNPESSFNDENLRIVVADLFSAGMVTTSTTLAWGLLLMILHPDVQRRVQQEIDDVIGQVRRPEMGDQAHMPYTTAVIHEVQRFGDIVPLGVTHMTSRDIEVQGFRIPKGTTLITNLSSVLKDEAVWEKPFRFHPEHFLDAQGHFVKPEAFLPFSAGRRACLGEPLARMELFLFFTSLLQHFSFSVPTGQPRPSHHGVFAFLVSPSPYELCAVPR
human Matrix Metalloproteinase-9 (MMP9), MMP9 (gene 4318), sequence (P14780 whole entry, looked up): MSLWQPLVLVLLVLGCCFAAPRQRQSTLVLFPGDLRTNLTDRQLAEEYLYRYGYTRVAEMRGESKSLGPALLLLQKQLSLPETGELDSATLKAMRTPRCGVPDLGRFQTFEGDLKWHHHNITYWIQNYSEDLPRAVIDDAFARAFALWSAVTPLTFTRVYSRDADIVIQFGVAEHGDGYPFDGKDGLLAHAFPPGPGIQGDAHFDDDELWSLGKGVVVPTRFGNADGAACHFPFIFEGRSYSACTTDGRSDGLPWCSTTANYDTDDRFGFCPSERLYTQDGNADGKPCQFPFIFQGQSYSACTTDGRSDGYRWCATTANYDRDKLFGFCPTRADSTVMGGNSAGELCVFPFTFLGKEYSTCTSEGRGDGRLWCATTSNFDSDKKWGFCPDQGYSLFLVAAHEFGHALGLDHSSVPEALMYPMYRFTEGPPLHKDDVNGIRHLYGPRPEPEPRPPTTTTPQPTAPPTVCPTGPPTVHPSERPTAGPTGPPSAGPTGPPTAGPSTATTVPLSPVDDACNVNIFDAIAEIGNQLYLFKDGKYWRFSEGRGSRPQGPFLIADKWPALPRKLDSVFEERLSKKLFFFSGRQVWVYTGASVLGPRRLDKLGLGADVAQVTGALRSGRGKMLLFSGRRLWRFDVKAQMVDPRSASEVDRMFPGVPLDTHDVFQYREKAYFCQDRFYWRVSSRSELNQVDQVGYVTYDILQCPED
human Phosphoinositide 3-kinase alpha (PI3Ka), PIK3CA (gene 5290), sequence (P42336 whole entry, looked up): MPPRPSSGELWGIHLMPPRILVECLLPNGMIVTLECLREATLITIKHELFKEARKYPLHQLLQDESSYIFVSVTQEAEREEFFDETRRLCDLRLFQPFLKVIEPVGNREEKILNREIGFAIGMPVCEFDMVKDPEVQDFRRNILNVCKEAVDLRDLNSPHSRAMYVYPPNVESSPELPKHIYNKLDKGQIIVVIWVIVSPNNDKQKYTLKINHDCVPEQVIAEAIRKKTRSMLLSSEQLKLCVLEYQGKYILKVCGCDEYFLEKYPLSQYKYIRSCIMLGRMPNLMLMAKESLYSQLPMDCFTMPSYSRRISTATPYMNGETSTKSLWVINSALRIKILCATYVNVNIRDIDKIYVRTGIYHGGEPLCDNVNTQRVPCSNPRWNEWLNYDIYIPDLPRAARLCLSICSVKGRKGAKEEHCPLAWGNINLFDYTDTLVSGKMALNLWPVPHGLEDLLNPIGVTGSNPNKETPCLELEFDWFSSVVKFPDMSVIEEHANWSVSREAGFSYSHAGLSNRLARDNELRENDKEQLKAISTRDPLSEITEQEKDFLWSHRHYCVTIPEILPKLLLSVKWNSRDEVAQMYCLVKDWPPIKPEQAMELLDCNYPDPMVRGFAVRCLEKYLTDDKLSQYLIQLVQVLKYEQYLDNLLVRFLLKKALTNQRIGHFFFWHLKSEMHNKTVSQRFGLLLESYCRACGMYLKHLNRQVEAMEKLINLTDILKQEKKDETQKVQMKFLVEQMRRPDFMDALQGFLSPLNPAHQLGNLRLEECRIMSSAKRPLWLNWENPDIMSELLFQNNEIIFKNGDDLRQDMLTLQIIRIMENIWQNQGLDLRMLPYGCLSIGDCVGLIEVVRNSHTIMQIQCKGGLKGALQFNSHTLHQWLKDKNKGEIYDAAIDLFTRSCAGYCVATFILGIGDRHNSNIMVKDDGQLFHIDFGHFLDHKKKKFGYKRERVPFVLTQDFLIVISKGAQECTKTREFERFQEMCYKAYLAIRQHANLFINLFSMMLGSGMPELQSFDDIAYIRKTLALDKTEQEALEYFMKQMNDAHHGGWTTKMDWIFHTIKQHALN
human Ephrin type-A Receptor 1 (EphA1), EPHA1 (gene 2041), sequence (P21709 whole entry, looked up): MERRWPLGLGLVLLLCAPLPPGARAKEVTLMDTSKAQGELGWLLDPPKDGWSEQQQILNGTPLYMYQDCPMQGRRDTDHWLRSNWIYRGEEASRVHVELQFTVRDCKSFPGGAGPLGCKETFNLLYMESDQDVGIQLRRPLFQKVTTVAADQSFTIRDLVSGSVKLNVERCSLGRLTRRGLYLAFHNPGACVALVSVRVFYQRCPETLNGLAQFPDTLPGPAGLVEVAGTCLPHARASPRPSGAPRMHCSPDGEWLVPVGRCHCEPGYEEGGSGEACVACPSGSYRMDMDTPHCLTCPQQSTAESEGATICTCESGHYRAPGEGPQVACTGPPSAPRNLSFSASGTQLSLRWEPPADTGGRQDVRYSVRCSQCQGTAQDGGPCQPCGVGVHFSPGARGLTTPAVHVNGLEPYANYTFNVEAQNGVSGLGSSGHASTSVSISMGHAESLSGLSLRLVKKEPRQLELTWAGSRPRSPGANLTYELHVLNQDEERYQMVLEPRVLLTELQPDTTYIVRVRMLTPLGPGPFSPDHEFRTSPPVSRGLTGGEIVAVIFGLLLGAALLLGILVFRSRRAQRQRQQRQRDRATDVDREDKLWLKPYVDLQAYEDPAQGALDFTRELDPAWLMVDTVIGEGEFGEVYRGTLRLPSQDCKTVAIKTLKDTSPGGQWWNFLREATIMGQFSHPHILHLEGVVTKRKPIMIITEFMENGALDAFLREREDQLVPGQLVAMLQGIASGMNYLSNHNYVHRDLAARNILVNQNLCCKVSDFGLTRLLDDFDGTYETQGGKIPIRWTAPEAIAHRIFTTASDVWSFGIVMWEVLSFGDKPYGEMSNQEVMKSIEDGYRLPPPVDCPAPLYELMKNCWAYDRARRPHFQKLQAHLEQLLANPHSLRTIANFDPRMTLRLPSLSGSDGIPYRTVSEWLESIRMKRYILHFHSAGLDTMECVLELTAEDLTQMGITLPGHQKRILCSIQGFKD
human Caspase 5 (CASP5), CASP5 (gene 838), sequence (P51878 whole entry, looked up): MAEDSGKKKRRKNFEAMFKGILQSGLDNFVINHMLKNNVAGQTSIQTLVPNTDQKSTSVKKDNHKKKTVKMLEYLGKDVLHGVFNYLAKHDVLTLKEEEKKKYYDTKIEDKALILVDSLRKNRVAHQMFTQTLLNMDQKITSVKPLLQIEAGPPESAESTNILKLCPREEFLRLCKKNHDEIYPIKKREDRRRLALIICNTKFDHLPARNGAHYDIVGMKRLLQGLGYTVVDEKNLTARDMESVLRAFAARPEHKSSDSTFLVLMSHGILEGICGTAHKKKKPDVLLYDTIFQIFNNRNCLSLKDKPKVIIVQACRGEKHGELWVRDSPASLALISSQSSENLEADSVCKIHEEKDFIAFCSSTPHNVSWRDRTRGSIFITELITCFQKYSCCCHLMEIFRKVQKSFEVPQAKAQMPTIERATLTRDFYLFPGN
guinea pig Leukotriene D4 Receptor (LTD4), CYSLTR1 (gene 100135514), sequence (Q2NNR5 whole entry, looked up): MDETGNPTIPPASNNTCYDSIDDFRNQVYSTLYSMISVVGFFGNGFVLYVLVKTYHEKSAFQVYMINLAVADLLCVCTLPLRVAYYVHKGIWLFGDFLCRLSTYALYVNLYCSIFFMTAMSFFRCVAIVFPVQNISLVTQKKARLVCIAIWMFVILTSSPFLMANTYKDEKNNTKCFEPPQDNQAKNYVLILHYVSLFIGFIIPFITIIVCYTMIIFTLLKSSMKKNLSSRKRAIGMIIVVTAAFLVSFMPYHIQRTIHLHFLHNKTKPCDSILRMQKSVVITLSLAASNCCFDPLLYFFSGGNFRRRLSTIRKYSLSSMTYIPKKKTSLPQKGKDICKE
human Beta-secretase (BACE), BACE1 (gene 23621), sequence (P56817 whole entry, looked up): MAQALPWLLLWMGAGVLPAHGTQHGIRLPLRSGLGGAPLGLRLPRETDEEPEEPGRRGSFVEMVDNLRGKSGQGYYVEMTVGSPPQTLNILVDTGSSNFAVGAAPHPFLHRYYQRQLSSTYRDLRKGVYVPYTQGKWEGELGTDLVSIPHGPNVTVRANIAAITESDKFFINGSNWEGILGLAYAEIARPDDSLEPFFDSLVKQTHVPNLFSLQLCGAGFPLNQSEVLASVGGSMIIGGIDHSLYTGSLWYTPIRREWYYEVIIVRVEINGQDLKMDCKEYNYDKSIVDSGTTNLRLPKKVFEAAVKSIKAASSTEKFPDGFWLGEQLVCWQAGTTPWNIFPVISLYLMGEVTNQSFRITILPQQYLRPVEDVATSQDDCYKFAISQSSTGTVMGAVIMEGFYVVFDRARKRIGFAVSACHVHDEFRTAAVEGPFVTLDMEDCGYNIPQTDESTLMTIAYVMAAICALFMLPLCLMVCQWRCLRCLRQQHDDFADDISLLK

CCCCOCCOCCOC(=O)CCCCC(=O)OCCOCCOCCCC
inactive: [1] | [2] | [3] | [4] | [5]
active: [6] 3.07 µM | [7] 5 µM

FC(F)(F)C(F)(F)C(F)(F)CI
inactive: [1] | [2] | [3] | [4] | [5]

OCC(F)(F)C(F)(F)C(F)(F)C(F)(F)C(F)(F)C(F)F
inactive: [1] | [2] | [3] | [4] | [5]

Oc1ccc(Nc2ccccc2)cc1
active: [2] 3.57 µM | [4] 3.84 µM | [6] 0.451 µM | [7] 2.86 µM | [9] 8.26 µM | [10] 9.97 µM
inactive: [1] | [3] | [5] | [8] | [11]

OCC(F)(F)C(F)(F)C(F)(F)F
inactive: [1] | [2] | [3] | [4] | [5]

CCCCC(CC)COP(=O)(O)OCC(CC)CCCC (stereo not given)
inactive: [1] | [2] | [3] | [4] | [5]

O=S(=O)(O)C(F)(F)C(F)(F)C(F)(F)C(F)(F)C(F)(F)C(F)(F)C(F)(F)F
inactive: [1] | [2] | [3] | [4] | [5]

FC(F)(F)C(F)(F)C(F)(F)N(C(F)(F)C(F)(F)C(F)(F)F)C(F)(F)C(F)(F)C(F)(F)F
inactive: [1] | [2] | [3] | [4] | [5]

Nc1ccc([N+](=O)[O-])cc1O
inactive: [1] | [2] | [3] | [4] | [5]
active: [8] 3.87 µM | [6] 3.74 µM

C=CC(F)(F)C(F)(F)C(F)(F)C(F)(F)C(F)(F)C(F)(F)C(F)(F)C(F)(F)F
inactive: [1] | [2] | [3] | [4] | [5]

c1ccc(-c2ccccc2-c2ccccc2)cc1
inactive: [12]

CCc1ccc(C(c2ccc(CC)cc2)C(Cl)Cl)cc1
inactive: [3] | [14] | [10]
active: [1] 33.6 µM | [2] 14.5 µM | [4] 8.44 µM | [5] 29.1 µM | [13] 3.11 µM | [15] 14.1 µM

Cc1ccc(S(=O)(=O)OCC(F)(F)C(F)(F)C(F)(F)C(F)(F)C(F)(F)C(F)F)cc1
inactive: [1] | [2] | [3] | [4]
active: [5] 44 µM and 37.4 µM

O=S(=O)(OCCOC(F)(F)F)C(F)(F)F
inactive: [1] | [2] | [3] | [4] | [5]

OCC(F)(F)C(F)(F)C(F)(F)C(F)(F)C(F)(F)C(F)(F)F
inactive: [1] | [2] | [3] | [4] | [5]

C=CC(F)(F)C(F)(F)C(F)(F)C(F)(F)C(F)(F)C(F)(F)C(F)(F)C(F)(F)C=C
inactive: [1] | [2] | [3] | [4] | [5]

COC(=O)CCC(F)(F)C(F)(F)C(F)(F)C(F)(F)F
inactive: [1] | [2] | [3] | [4] | [5]

C=C(C)C(=O)OCC(F)(F)C(F)(F)C(F)(F)C(F)(F)C(F)(F)C(F)(F)C(F)(F)F
inactive: [1] | [2] | [3] | [4] | [5]

CCCCCCC(C)OC(=O)CCCCC(=O)OC(C)CCCCCC (stereo not given)
inactive: [1] | [2] | [3] | [4] | [5]
